# According to the supplement of paper PMC9337992:
# ± gives the standard deviation of the averaged measurements.
# Tested on: MDAMB468
# Experiment: cell proliferation (confluence) relative to DMSO control; higher = less growth inhibition
# Conditions: 5 uM; 6 d
# Method: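 Epigenetic chemical probe screen: 15 TNBC cell lines, 500 cells per well in 384-well plates, treated with 5 uM of each of 36 SGC probes for 6 d. Confluency was imaged by IncuCyte ZOOM and normalised to DMSO control wells. Four replicate wells per compound.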
row,Compound,cell proliferation
1,Cc1cc(=O)n(C)c2cc(N3C(=O)CC[C@H](NS(=O)(=O)CC(C)C)[C@H]3c3ccc(Cl)cc3)ccc12,59.3 ± 2.4%
2,CC(C)Oc1ccc(-c2c[nH]cc2CN(C)CCO)cc1,37 ± 7.3%
3,COc1cc(C#N)ccc1S(=O)(=O)Nc1ccc2c(c1)cc(C)c(=O)n2C,40.4 ± 6.3%
4,COc1c(C)cc(NC(=O)c2nn(Cc3ccc(F)cc3)c3c2CN(C(=O)c2ccc[nH]2)C[C@]3(C)C(N)=O)cc1C,35.5 ± 4.7%
5,CN(C)[C@H]1CN(C2CCc3cccc(F)c32)C[C@@H]1c1ccc(N2CCN(S(C)(=O)=O)CC2)cc1 (some centres not stated),62.7 ± 4.4%
6,Clc1cc2c(NC3CCCC3)nnc(-c3ccncc3)c2cc1Cl,56.9 ± 7.9%
7,CCOC(=O)CCNc1cc(N2CCc3ccccc3CC2)nc(-c2ccccn2)n1,9.55 ± 1.9%
8,Cn1cc(CCn2cnc(-c3cnn(C)c3)c2-c2ccc(C#N)cc2)cn1,55.5 ± 13%
9,CCCc1cc(C)[nH]c(=O)c1CNC(=O)c1cc(-c2ccc(N3CCN(C(C)C)CC3)nc2)cc2c1cnn2C(C)C,13.3 ± 14%
10,CNCCN1CCC(OCc2ccccc2)CC1,37.4 ± 6.8%
11,CCCc1cc(C)[nH]c(=O)c1CNC(=O)c1cc(-c2ccnc(N3CCN(C)CC3)c2)cc2c1cnn2C(C)C,67.7 ± 12%
12,CC(C)Oc1ccc(-c2c[nH]cc2CN(C)CCN)cc1,19.3 ± 5.7%
13,CCC(=O)N1CCOc2c(cc(-c3ccc(OC)c(OC)c3)cc2OC[C@H]2CCCN(C)C2)C1,37.1 ± 9%
14,CC[C@H](C)n1cc(C)c2c(C(=O)NCc3c(C)cc(C)[nH]c3=O)cc(-c3ccc(N4CCNCC4)nc3)cc21,15.4 ± 9%
15,O=C(NC[C@H](O)CN1CCc2ccccc2C1)c1ccnc(NC2CCC2)c1,32 ± 1.8%
16,COc1ccccc1C(=O)Nc1cc2c(cc1N1CCCC1)n(C)c(=O)n2C,39.3 ± 3.8%

row,Compound,cell proliferation
1,O=C(NCC(=O)N1CCCC1)Nc1ccc2cnccc2c1,40.6 ± 15%
2,CCCOc1ccn2c(C(C)=O)cc(-c3ccccc3S(C)(=O)=O)c2c1,66 ± 5.1%
3,CCOC(=O)CCNc1cc(N2CCc3ccccc3CC2)nc(-c2cccnc2)n1,71.9 ± 10%
4,CCCc1cc(C)n(C)c(=O)c1CN(C)C(=O)c1cc(-c2ccc(N3CCN(C(C)C)CC3)nc2)cc2c1cnn2C(C)C,70.4 ± 6.3%
5,O=C([C@@H](Cc1cccc(C(F)(F)F)c1)NS(=O)(=O)c1cc(F)c2c(c1)CCNC2)N1CCCC1,50.5 ± 25%
6,CCN(C(=O)CO)[C@H]1CN(/C(=N\C#N)Nc2cccc(OC(F)F)c2)N=C1c1ccc(Cl)c(Cl)c1,55.2 ± 6%
7,O=C(/C=C/N1C[C@H]2C[C@@H]1CN2c1ccccn1)c1ccccc1O,75.6 ± 6.1%
8,COc1ccccc1S(=O)(=O)Nc1ccc2c(c1)CN(C)C(=O)N2,23.2 ± 2.7%
9,CC(C)N(CCCNC(=O)Nc1ccc(C(C)(C)C)cc1)C[C@H]1O[C@@H](n2cc(Br)c3c(N)ncnc32)[C@H](O)[C@@H]1O,54.2 ± 14%
10,COc1ccc(CCc2nc3cc(-c4c(C)noc4C)ccc3n2C[C@H](C)N2CCOCC2)cc1Cl,32.8 ± 4%
11,COc1cc2c(NC3CCN(C(C)C)CC3)nc(C3CCCCC3)nc2cc1OCCCN1CCCC1,67.2 ± 8%
12,O=C(c1ccc(C(=O)N2CCC(N3CCCC3)CC2)c(Nc2ccccc2)c1)N1CCC(N2CCCC2)CC1,74.9 ± 8.6%
13,Cc1nnc2c3ccccc3c(N[C@@H](C)[C@H](c3ccccc3)N(C)C)nn12 [L-moses],41 ± 3.8%
14,COc1cc2c(cc1OCCCN1CCCC1)N=C(N)C21CCC1,71.6 ± 11%
15,COc1cc(-c2cn(C)c(=O)c3cnccc23)c(OC)cc1CN(C)C,53.6 ± 13%
16,CCn1cc(-c2cccc(C(F)(F)F)c2)c2sc(C(=N)NC3CCS(=O)(=O)CC3)cc2c1=O,29.1 ± 4.8%
